Measured values from PubChem BioAssay AID504329 (Southern Research Specialized Biocontainment Screening …, 2011).
Screen size: about 340,000 compounds; about 1,000 (0.29%) were called active. Cut-off read from the data, not from the text of the source: inconclusive = inhibition above about 27% without an active follow-up result; inactive = below that. These entries were drawn from the full list. Potency and affinity values are given separately.

Assay: NS1A inhibition, H1N1 influenza, cell based functional assay (AID 504329)
Details: percent inhibition, at 12.5 µM, hits give high values

SMILES	inhibition
COc1ccc(N(CC(=O)NCc2ccc(Cl)cc2)S(=O)(=O)c2c(C)noc2C)cc1	6.25% (inactive)
OC(CNCC(c1ccc(Cl)cc1Cl)c1c[nH]c2ccccc12)c1ccccc1 (stereo not given)	5.5% (inactive)
NCC(c1ccc(Cl)cc1Cl)c1c[nH]c2ccccc12 (stereo not given)	7.89% (inactive)
CC[C@]12C(=O)N(C)C[C@H]([C@@H]3C(=O)N(Cc4ccccc4)C(=O)[C@@H]31)N2C(=O)c1ccc(Br)cc1	1.57% (inactive)
Cc1ccc(NCc2nc3ccccc3n2C)c(C)c1	1.58% (inactive)
CN(C)c1ccc(N=Nc2nc3ccccc3n2C)cc1	-12.4% (inactive)
Cc1ccc(CNc2nc3ccccc3n2C)cc1	-2.51% (inactive)
Cn1c(N=Nc2ccccc2)nc2ccccc21	3.98% (inactive)
C=CCn1c(C(O)c2ccccc2)nc2ccccc21 (stereo not given)	-2.4% (inactive)
COC(=O)c1ccccc1NC(=O)c1cccc(NC(=O)C(C)C)c1	-5.47% (inactive)
Cc1ccc(Cl)c2c1NC(=O)C2(O)CC(=O)c1ccccc1O (stereo not given)	1.71% (inactive)
Cc1nn(Cc2ccc(F)cc2)c(Cl)c1/C=N/NC(=O)c1cccnc1	3.93% (inactive)
CCCCNC(=O)C1CCCN1S(=O)(=O)c1cccc2nsnc12 (stereo not given)	-12.3% (inactive)
O=c1c2c(-c3ccccc3)csc2ncn1/N=C/c1c2ccccc2cc2ccccc12	5.97% (inactive)
CN(C)c1ccc(C=Nc2ccc(N(C)C)cc2)cc1	26.9% (inactive)
Cc1ccc(C=Nc2ccc(N(C)C)cc2)o1	22.3% (inactive)
CN1C(C(=O)NCCc2cccs2)CC2Cn3c(nc4cc5ccccc5cc43)C21 (stereo not given)	1.77% (inactive)
CSc1cccc(CN2CCN(CCc3ccccc3)C(CCO)C2)c1 (stereo not given)	-1.46% (inactive)
O=C(c1cc(-c2ccccc2Cl)on1)N1CCN(C(=O)c2ccco2)CC1	9.97% (inactive)
CN(CCO)c1cc(N2CCN(C(=O)c3ccco3)CC2)c2nonc2c1[N+](=O)[O-]	-1.02% (inactive)
O=C(c1ccco1)N1CCN(CCCCN2C(=O)c3ccccc3C2=O)CC1	-6.16% (inactive)
O=C(c1ccco1)N1CCN(C2=NS(=O)(=O)c3ccccc32)CC1	-26.1% (inactive)
COc1ccc(C)cc1-n1nnnc1SCc1csc(C)n1	-0.01% (inactive)
O=C(Cc1ccc2c(c1)OCCO2)Nc1cc(C(F)(F)F)ccc1N1CCOCC1	-15.4% (inactive)
O=C(CC(O)(CC(=O)OCc1ccccc1)C(=O)OCc1ccccc1)OCc1ccccc1	10.3% (inactive)

SMILES	inhibition
O=C1/C(=C\c2cccc(O)c2O)SC(=S)N1Cc1ccccc1	11.5% (inactive)
O=C1/C(=C/c2ccc(O)c([N+](=O)[O-])c2)SC(=S)N1Cc1ccccc1	8.28% (inactive)
O=C(c1ccncc1)C12CN3CN(CN(C3)C1)C2	-2.7% (inactive)
COc1cc(/C=N\NC(=O)CN2CCOCC2)ccc1OCC(=O)Nc1ccc(C)c(C)c1	0.68% (inactive)
C/C(=N\N1CCN(Cc2ccc(Cl)cc2)CC1)c1ccc([N+](=O)[O-])cc1	1.56% (inactive)
CC(O)(Cc1ccccn1)Cc1ccccn1	3.66% (inactive)
CC(c1ccccn1)C(C)(O)C(C)c1ccccn1 (stereo not given)	-2.07% (inactive)
COc1ccccc1N1CCN(Cc2cccc(OC)c2OC)CC1	-12% (inactive)
COc1ccccc1N1CCN(Cc2ccc(OC)c(OC)c2OC)CC1	0.22% (inactive)
COc1ccccc1N1CCN(Cc2cc3c(cc2Br)OCCO3)CC1	3.4% (inactive)
COc1ccccc1N1CCN(Cc2cccc(OC)c2O)CC1	0.66% (inactive)
Cc1onc(COc2ccccc2O)c1Br	-2.44% (inactive)
Cc1cccc(NC(=O)C2CCCN(S(=O)(=O)c3ccc4[nH]c(=O)ccc4c3)C2)n1 (stereo not given)	5.77% (inactive)
CC(C)C(NC(=O)c1ccc(C(C)(C)C)cc1)C(=O)NC1=NCCS1 (stereo not given)	8.12% (inactive)
Oc1cncc(-c2cccnc2)c1	-6.57% (inactive)
CN(C)c1ccc(-c2cc(O)c3ncccc3c2)cc1	21.2% (inactive)
c1cncc(-c2cnc3ccccc3c2)c1	-4.39% (inactive)
c1cc(-c2ccncc2)ccn1	-1.52% (inactive)
CC1(c2nnc(-c3ccc(Cl)cc3)o2)CC(c2c(Cl)cccc2Cl)=NO1 (stereo not given)	-2.35% (inactive)
Cc1ccc(NC(=S)NCc2ccccc2)c(C)c1	-7.15% (inactive)
O=C(Cc1ccccc1)Nc1cc(C(=O)c2ccccc2)ccc1N1CCOCC1	-3.63% (inactive)
COc1ccc(C(=O)NCCNc2nc3ccc(C)cc3cc2C#N)cc1	-6.86% (inactive)
CN(CC1CCCN(CCc2ccc(Cl)cc2)C1)C(=O)CC(F)(F)F (stereo not given)	-8.18% (inactive)
Cc1ccc(CNC(=O)C2CCC(=O)N(CCc3ccc(Cl)cc3)C2)s1 (stereo not given)	-10% (inactive)
COc1ccc(C(=O)NC(C)CCCC(C)(C)O)cc1OC1CCN(C(C)=O)CC1 (stereo not given)	-0.26% (inactive)

SMILES	inhibition
Clc1ccc(-c2noc(COc3ccccc3)n2)cc1	-0.74% (inactive)
C/C(=N/NC(=O)CNC(=O)c1ccccn1)c1ccc([N+](=O)[O-])cc1	-5.71% (inactive)
C/C(=N\NC(=O)C(c1ccccc1)c1ccccc1)c1ccccn1	-11.5% (inactive)
CCOc1ccc(C(=O)NCCN2CCCCC2)c(OCC)c1	-19.7% (inactive)
Cc1ccc(NC(=O)CN(C)C(=O)c2ccc(NS(=O)(=O)c3ccc4[nH]c(=O)[nH]c4c3)cc2)cc1	2.9% (inactive)
O=C(COC(=O)C12CC3CC(CC(O)(C3)C1)C2)NC(=O)NCc1ccco1	-3.4% (inactive)
O=c1[nH]c(=S)[nH]c2scc(-c3ccc(Br)cc3)c12	-20.7% (inactive)
CCn1c(C)nc2cc(C(=O)N/N=C/c3cccc(OC)c3O)ccc21	5.9% (inactive)
CCn1c(C)nc2cc(C(=O)N/N=C/c3cccc(O)c3O)ccc21	0.31% (inactive)
O=C(O)c1cc(-c2cccc3ccccc23)nc2ccccc12	-1.69% (inactive)
O=C(O)c1cc(-c2ccccc2)nc2ccccc12	1.29% (inactive)
COc1ccc(C(=O)N2CCN(c3ncccn3)CC2)cc1[N+](=O)[O-]	-14.3% (inactive)
O=C(NC(=S)Nc1ccc2oc(-c3ccncc3)nc2c1)c1ccccc1F	1.17% (inactive)
O=C(N/N=C/c1c[nH]c2ccccc12)c1ccc(Cl)cc1	3.88% (inactive)
Clc1ccc(OCc2nc(-c3ccccn3)n[nH]2)cc1	6.94% (inactive)
c1ccc(-c2cnc(-c3ccccc3)nn2)cc1	10% (inactive)
c1ccc(-c2nn[nH]n2)nc1	-11.7% (inactive)
c1ccc(-c2ccncc2)nc1	-0.28% (inactive)
c1ccc(-c2nc3ccccc3[nH]2)nc1	13.8% (inactive)
c1ccc(-c2nc(-c3ccccn3)nc(-c3ccccn3)n2)nc1	7.93% (inactive)
Clc1ccc(-c2cnc3ccccc3n2)cc1	-9.76% (inactive)
c1ccc(-c2nnc(-c3ccccn3)s2)nc1	-1.25% (inactive)
COc1ccc(C(C)=O)cc1CN(c1ccccc1OC)S(=O)(=O)c1cccs1	13.1% (inactive)
Cc1cc(C)nc(SCc2ccc(C(=O)N/N=C/c3ccco3)cc2)n1	-4.36% (inactive)
CCCNS(=O)(=O)c1cccc(C(=O)NC2CCCc3ccccc32)c1 (stereo not given)	-1.43% (inactive)

SMILES	inhibition
Cc1ccc(C)c(SCC(=O)NC2CCS(=O)(=O)C2)c1 (stereo not given)	-12.1% (inactive)
CCCCCCCCNC(=O)c1cnccn1	-8.66% (inactive)
Nc1nc(N)nc(-c2ccccc2-c2nc(N)nc(N)n2)n1	21.3% (inactive)
c1ccc(-c2nc3ccccc3nc2-c2ccccn2)nc1	0.35% (inactive)
Nc1nc(N)nc(-c2ccccc2O)n1	1.67% (inactive)
c1cc(-c2n[nH]c(-c3ccncc3)n2)ccn1	-1.91% (inactive)
c1ccc(-c2n[nH]c(-c3ccccn3)n2)cc1	-0.5% (inactive)
CSc1nncc(-c2ccccc2)n1	-2.08% (inactive)
c1ccc(-c2nc(-c3ccccn3)no2)cc1	-0.45% (inactive)
c1ccc(-c2ccccn2)nc1	-0.49% (inactive)
CCN(CC)S(=O)(=O)c1ccc(N2CCOCC2)c(NC(=O)COc2ccccc2C)c1	-22.8% (inactive)
CCc1nc2ccccc2n1Cc1cc(=O)n2cc(C)ccc2n1	-1.64% (inactive)
CCOc1ccc(NC(=S)N2CCN(S(=O)(=O)c3ccccc3)CC2)cc1	24.8% (inactive)
CC(C)(C)c1nnc(N/N=C/c2ccccc2)n(N)c1=O	-3.79% (inactive)
CC(C)(C)c1nnc(N/N=C/c2ccc(Br)cc2)n(N)c1=O	-5.94% (inactive)
Cc1nnc(N/N=C/c2ccccc2O)n1N	9.93% (inactive)
CCc1nnc(N/N=C/c2ccccc2F)n1N	-9% (inactive)
CCc1nnc(N/N=C/c2cc(C)c(C)cc2C)n1N	-3.56% (inactive)
CC(C)(C)c1nnc(N/N=C/c2ccc(O)cc2)n(N)c1=O	6.15% (inactive)
Cc1ccc(CN2CCC(n3nccc3NC(=O)CCOc3ccccc3)CC2)cc1C	-4.94% (inactive)
CCN1CCN(C(c2cc(OC)ccc2OC)c2nnnn2Cc2ccccc2)CC1 (stereo not given)	-5.45% (inactive)
Cc1cn(CC(=O)NCc2ccc3c(c2)OCO3)c(=O)[nH]c1=O	0.05% (inactive)
Cc1ccc(C(=O)COC(=O)CNC(=O)c2cccs2)cc1C	3.9% (inactive)
Cc1ccc(CS(=O)Cc2ccc(C(=O)NCCc3ccccc3)o2)cc1 (stereo not given)	3.5% (inactive)
COc1ccc(N2CCN(C(=O)c3c(C)nn(-c4ccccc4)c3C)CC2)cc1	1.11% (inactive)
